Assay outcomes: PubChem BioAssay, several laboratories
GluA2 TARP mod – GluA2-stargazin AMPA receptor complex modulation; O88602+P19491; HEK293 GluA2+stargazin, membrane potential dye (FDSS), glutamate EC50; hits were called plate by plate, in both directions; calls only at 30 µM; hit rate 3.5% among 40,000; AID 1259245;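 active means any of four per-well response measures lying three or more SD from its plate-wide compound average, in either direction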
GIRK2 activator – GIRK2 channel activators by thallium flux; activation (% efficacy), % for hits at 75 µM; 34,000 tested, under 10 active; HEK293 GIRK2/NPY4 cells, thallium flux fluorescence; P48051;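 active means primary screen hit, no activity in plain HEK293 cells, and in GIRK2-only cells above 5% efficacy rising with concentration; inactive means the rest, including fluorescent compounds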;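 further: efficacy is normalized control-subtracted fluorescence 15 s after thallium addition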
Target sequence (P48051 whole entry, looked up): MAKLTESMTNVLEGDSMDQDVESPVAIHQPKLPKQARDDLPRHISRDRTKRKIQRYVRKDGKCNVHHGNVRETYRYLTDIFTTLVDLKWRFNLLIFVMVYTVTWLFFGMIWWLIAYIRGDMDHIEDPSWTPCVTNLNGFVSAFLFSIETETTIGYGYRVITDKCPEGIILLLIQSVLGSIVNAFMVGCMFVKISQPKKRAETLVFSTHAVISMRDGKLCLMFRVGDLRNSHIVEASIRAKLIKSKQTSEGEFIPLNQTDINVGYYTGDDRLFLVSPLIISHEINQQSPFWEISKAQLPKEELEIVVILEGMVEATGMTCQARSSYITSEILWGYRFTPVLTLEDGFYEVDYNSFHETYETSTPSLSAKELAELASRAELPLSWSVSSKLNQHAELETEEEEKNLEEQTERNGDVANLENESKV
* marks the source's active call; other numbers are inactive results. The full list was thinned out, with hits kept by preference.

Screening CC(C)N1CCC(CNS(=O)(=O)c2ccc(C(C)(C)C)cc2)CC1 returned GluA2 TARP mod inactive.
`COC(=O)C1=C(CS(=O)(=O)c2ccc(OC)c(OC)c2)NC(=O)NC1c1cccc(Cl)c1` (stereo unspecified) gave GluA2 TARP mod inactive.
COCC(=O)N1CCCc2ccc(NC(=O)c3cn(C)nc3OC)cc21 was read as GluA2 TARP mod inactive and GIRK2 activator inactive.
Screening CCOc1cc(S(=O)(=O)n2cnc(C)c2)ccc1F returned GluA2 TARP mod inactive.
For O=C(CSCc1ccccc1)N1CCN(Cc2nnnn2-c2ccc(F)c(F)c2)CC1 the results were GluA2 TARP mod active and GIRK2 activator inactive.
Screening Cc1ccc(OCCCC(=O)Nc2nccs2)c(C)c1 returned GluA2 TARP mod inactive and GIRK2 activator inactive.
Cc1ccccc1N1C(=O)CC(c2cn(Cc3ccccc3)c3ccccc23)C1=O (stereo unspecified) was read as GluA2 TARP mod active.
Screening O=C(Nc1ccc2c(c1)N(C(=O)C1CCCC1)CC2)c1ccc(C(F)(F)F)cc1 returned GluA2 TARP mod inactive.
For Cc1ccc(-n2nc3c(c2NC(=O)C(=O)NCC(C)C)CS(=O)(=O)C3)cc1 the results were GluA2 TARP mod inactive and GIRK2 activator inactive.
`COc1ccc(S(=O)(=O)N2CCN(Cc3nnnn3-c3ccccc3)CC2)cc1OC` gave GluA2 TARP mod inactive and GIRK2 activator inactive.
Screening OC(COc1ccc(-c2ccccc2)cc1)CN1CCN(c2ccccn2)CC1 (stereo unspecified) returned GluA2 TARP mod inactive.
For Cc1cc(C)c2sc(NC(=O)/C=C\c3ccccc3)nc2n1 the results were GluA2 TARP mod active and GIRK2 activator inactive.
Screening CC(=O)OCCCCn1c(COc2ccccc2)nc2ccccc21 returned GluA2 TARP mod active and GIRK2 activator inactive.
`Cn1c(=O)c2c(ncn2Cc2ccccc2)n(C)c1=O` gave GluA2 TARP mod inactive.
`CCN1CCN(c2nc3c(c(=O)n(C)c(=O)n3C)n2CCCOc2ccccc2)CC1` gave GluA2 TARP mod active.
CCOc1ccc2ccccc2c1C(=O)NC1CCCC(O)C1 (stereo unspecified) was read as GluA2 TARP mod active and GIRK2 activator inactive.
For Cn1c(=O)c2c(ncn2CC(=O)NCc2ccccc2)n(C)c1=O the results were GluA2 TARP mod active.
Screening CCOc1ccc2ccccc2c1C(=O)NCC1COC2(CCCCC2)O1 (stereo unspecified) returned GluA2 TARP mod active and GIRK2 activator inactive.
For O=C(Cn1cnc(-c2cccs2)cc1=O)NCc1ccccc1OC(F)(F)F the results were GluA2 TARP mod inactive and GIRK2 activator inactive.
`Cc1cc(C)c(S(=O)(=O)NCc2cccnc2)cc1N(C)S(C)(=O)=O` gave GluA2 TARP mod inactive and GIRK2 activator inactive.
`COC(=O)/C=C1\S/C(=N\Nc2nc(C)cc(C)n2)N(c2ccccc2)C1=O` gave GluA2 TARP mod active.
For Cc1cc(=O)[nH]c(-n2nc(C)c(CCC(=O)NCc3ccccc3Cl)c2C)n1 the results were GluA2 TARP mod inactive and GIRK2 activator inactive.
`COc1cc(-c2nnc(NC(=O)c3ccc4ncsc4c3)o2)cc(OC)c1OC` gave GluA2 TARP mod inactive.
COc1ccc(CCNC(=O)C(=O)Nc2cccc(C(F)(F)F)c2)cc1OC was read as GluA2 TARP mod inactive.
For C=CCCC(=O)NCC#CCN1CCc2ccccc2C1 the results were GluA2 TARP mod inactive and GIRK2 activator inactive.
For C=Cc1ccc(CN2C(=O)N(c3ccc(CC)cc3)C3CS(=O)(=O)CC32)cc1 (stereo unspecified) the results were GluA2 TARP mod active.
For O=C(NCCOc1ccc(F)cc1)c1ccccc1Cl the results were GluA2 TARP mod inactive and GIRK2 activator inactive.
Cc1ccsc1C(O)CNC(=O)C(C)(C)Oc1ccc(Cl)cc1 (stereo unspecified) was read as GluA2 TARP mod inactive and GIRK2 activator inactive.
`COc1ccc(-n2nnc3c(N4CCN(C(=O)C(=O)c5c(C)[nH]c6ccccc56)CC4)ncnc32)cc1` gave GluA2 TARP mod inactive.
Screening COc1ccc(-n2nnnc2SC(C)C(=O)Nc2ccccc2OC)cc1 (stereo unspecified) returned GluA2 TARP mod active.
Screening COc1nn(C)cc1C(=O)Nc1ccc2c(c1)N(C(=O)C1CC1)CC2 returned GluA2 TARP mod active and GIRK2 activator inactive.
O=C(c1ccccc1Cl)N(CCc1ccccc1)Cc1ccccn1 was read as GluA2 TARP mod inactive and GIRK2 activator inactive.
`Cc1cc(=O)n(CC(=O)Nc2cc(C(F)(F)F)ccc2Cl)cn1` gave GluA2 TARP mod inactive and GIRK2 activator inactive.
`CC(C)(C)c1ccc(OC(=O)N2CCOCC2)cc1` gave GluA2 TARP mod inactive.
Screening CCOC(=O)c1ccc(Nc2cc(C)nc(-n3cc([N+](=O)[O-])cn3)n2)cc1 returned GluA2 TARP mod inactive and GIRK2 activator inactive.
Screening O=C(Cc1ccc(NS(=O)(=O)/C=C/c2ccccc2)cc1)N1CCC(O)CC1 returned GluA2 TARP mod inactive and GIRK2 activator inactive.
Cc1cccc(CC(=O)NCCS(=O)(=O)N2CCN(Cc3ccccc3)CC2)c1 was read as GluA2 TARP mod inactive and GIRK2 activator inactive.
For Cc1ccc(OCC(O)Cn2c(N3CCC(C)CC3)nc3c2c(=O)n(C)c(=O)n3C)cc1C (stereo unspecified) the results were GluA2 TARP mod inactive.
For CC(C)NC(=O)c1nsc(C(=O)NCCc2cccs2)c1N the results were GluA2 TARP mod inactive and GIRK2 activator inactive.
Screening CCC(=O)Nc1nnc(-c2ccc3c(c2)CCCC3)o1 returned GluA2 TARP mod inactive and GIRK2 activator inactive.
For O=C(Nc1cccc(-c2cnc3n2CCC3)c1)c1ccc2nc[nH]c2c1 the results were GluA2 TARP mod active and GIRK2 activator inactive.
`Cc1c(C)c(C)c(S(=O)(=O)NCCC(O)c2ccco2)c(C)c1C` (stereo unspecified) gave GluA2 TARP mod active and GIRK2 activator inactive.
`CCCOc1ccc(CNC(=O)c2ccc(NC(=O)Cn3c(C)cc(C)c(C#N)c3=O)cc2)cc1` gave GluA2 TARP mod inactive and GIRK2 activator inactive.
CCOC(=O)c1ccccc1NC(=O)CN1CCC(c2nnc(-c3ccco3)o2)CC1 was read as GluA2 TARP mod active and GIRK2 activator inactive.
`COc1ccc(NC(=O)CSc2ncc(S(=O)(=O)c3ccc(F)c(C)c3)c(=O)[nH]2)cc1Cl` gave GluA2 TARP mod inactive and GIRK2 activator inactive.
CCCNC(=O)Cn1nc2c(c1NC(=O)c1ccc(-c3ccccc3)cc1)CSC2 was read as GluA2 TARP mod inactive and GIRK2 activator inactive.
Screening COc1cccc(C(=O)Nc2nnc(-c3ccc(C)cc3C)o2)c1OC returned GluA2 TARP mod inactive.
`Cc1cc(N2CCCCC2)nc(N2CCN(C(=O)Cc3ccccc3)CC2)n1` gave GluA2 TARP mod active and GIRK2 activator inactive.
Screening CN1CCN(C(=O)c2cc3c(=O)n(C)c(=O)n(C)c3s2)CC1 returned GluA2 TARP mod active and GIRK2 activator inactive.
